Compounds with a hit are over-represented: about 7.9% of the library has one in this group of screens.
HCMV inh = blocks human cytomegalovirus replication; HFF cells, HCMV-luciferase reporter, 72 h; stronger effect = lower value; activity change, negative = inhibition, % at 57.5 µM; actives 4.5% (n = 410,000); AID 1259415; in the data active means activity change below about -60%; inconclusive means no clear call, values can overlap the other calls; inactive means above about -39%
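Compounds were evaluated in HFFs infected with an HCMV luciferase reporter virus (MOI 1 PFU/cell). Luciferase in lysates collected 72 h post infection served as the replication measure.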
HCV inhibitor = blocks hepatitis C virus | Huh7.5.1 HCVcc-Cre infection, luciferase reporter, 44 h | Potency, µM (doses to about 41.8 µM), inactives show top-dose activity change, negative = inhibition, usual class: inhibitors | AID 651820 | actives 3.4% (n = 340,000); active means well fitted inhibition curve with a large enough effect; inconclusive means small, poorly fitted or top-dose-only effect, or another doubt; inactive means no such curve, though single readings can be large or run the other way; further: potency means the concentration at half of the fitted maximal effect
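Whole-lifecycle infectious HCVcc-Cre system; cells 1,000/well, compound then virus (~0.5 moi) added 4 h after plating, 44 h culture. Luciferase read 15 sec following 15 min substrate incubation, room temp.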
LASV entry inh = blocks Lassa virus binding to or entry into cells | Lassa virus pseudotype entry inhibition, cell reporter | actives 1.2% (n = 300,000) | Potency, µM (top dose mostly 37.9 µM), for inactives: at the highest dose activity change, negative = inhibition, actives largely listed as inhibitors; calls by dose curve; tested in HEK293 cells; further: potency means the concentration at half of the fitted maximal effect; nearly all actives have a fitted effect of over 50% in size
Marburg entry inh = Marburg virus entry inhibition | Marburg virus pseudotyped entry inhibition, cell reporter | Potency, µM (doses to about 37.8 µM), without a hit: at the highest dose activity change, negative = inhibition, hits mostly inhibitors | actives 1.8% (n = 300,000) | AID 540276; calls by dose curve; tested in HEK293 cells; further: potency means the concentration at half of the fitted maximal effect
FMDV inh = blocks foot and mouth disease virus. actives 1.2% (n = 410,000). Potency, µM (highest dose often 57.9 µM), for the others: top-dose activity change, negative = inhibition, usual class: inhibitors. FMDV antiviral cell-based qHTS; calls by dose curve; tested in HEK293T cells; further: read-out not given here; potency means the concentration at half of the fitted maximal effect; nearly all actives have a fitted effect of over 45% in size
Numbers without * were called inactive; u = inconclusive; x = no result shown; [ ] = remark or other dose. On the % scale 0 is the no-effect control and ±100 the full control effect.

SMILES	HCMV inh	HCV inhibitor	LASV entry inh	Marburg entry inh	FMDV inh
O=S1(=O)N=C(N(CCO)/N=C/c2ccc(Br)cc2)c2ccccc21	-32	-4%	x	x	-25%
Cc1cccc(NS(=O)(=O)c2ccc3c(c2)CCN3C(=O)CCC(=O)O)c1	-4	19%	20%[46.1 µM]	4%[46.1 µM]	24%
CC(Sc1nccn1C)C(=O)Nc1ccc(Cl)cn1 (stereo not given)	-12	14%	28%	14%[46.1 µM]	24%
Cc1ccc(-c2onc(C)c2C)cc1S(=O)(=O)Nc1ccc(Cl)cn1	103	x	14%[46.1 µM]	x	61%
COc1ccc2cc(CNCc3ccccc3Cl)c(N3CCCC(CO)C3)nc2c1 (stereo not given)	x	x	x	x	26%
CC(C)(C)C(=O)/C(=C/c1ccncc1)n1cncn1	-100*	2.2µM*	10µM*	4.1µM*	11µM*
Cc1cc(OCC(=O)Nc2ccc(N3CCCC3)cc2)cc(C)c1Cl	70	u	7%	0%	-15%
CCN(CC)c1ccc(C(=O)NNC(=O)C2CCN(c3ncnc4sc(C)c(C)c34)CC2)cc1	-15	x	x	x	11µM*
Cc1ccc(C(=O)N2CCCC(N3CCN(c4ccccc4C)CC3)C2)c(=O)[nH]1 (stereo not given)	-70*	14%	x	x	-3%
C=CCNC(=S)N1N=C(c2ccco2)CC1c1ccco1 (stereo not given)	46	-1%	15%[46.1 µM]	2%[46.1 µM]	-3%
O=C(O)CCC(=O)NNC(=O)COc1ccc(Cl)cc1Cl	-79*	-22%	0%	-11%[46.1 µM]	10%
Cc1nc2nc(-c3ccc(Cl)cc3)cn2nc1C	61	0%	u	-12%	u
CCCOc1ccc(F)cc1-c1cc(C(=O)Nc2ccc(C)c(NS(C)(=O)=O)c2)[nH]n1	-32	x	x	x	35µM*
Cc1cccc(C)c1OCc1cc(=O)n2ccsc2n1	-21	x	u	-26%[46.1 µM]	-3%
Cc1ccccc1-c1nc(CN2CCC(C(=O)NCCN3CCOCC3)CC2)c(C)o1	-36	-28%	3%[46.1 µM]	u	-10%
Cc1cccc(OCC(=O)NNC(=O)C2CCN(c3ncnc4sc(C)c(C)c34)CC2)c1	-39	-13%	-1%	-29%	28µM*
Cc1ccc(C)c(S(=O)(=O)Nc2ccc(-n3cnnn3)cc2)c1	x	12%	17%	2%	85%
O=C(C1CCC1)N1CCc2cc(S(=O)(=O)Nc3ccc4c(c3)OCCO4)ccc21	-82*	u	-2%	-26%	-20%
COc1ccc(S(=O)(=O)N(CC(=O)NCc2ccccc2)c2ccc(C)cc2)cc1OC	-105*	x	26%[46.1 µM]	x	18µM*
CC1=CC=CC2=NC(=O)CC(C)(C(=O)N(CC(=O)NC3CCCC3)c3ccc(F)cc3)N12 (stereo not given)	-82*	-20%	x	u	-1%
COc1ccccc1-c1ccc(C(=O)NCCN2CCOCC2)c(N2CCN(c3ccccc3F)CC2)n1	x	x	x	x	2%
CSc1ccccc1OCc1cc(C(=O)N2CCc3[nH]cnc3C2c2ccccn2)no1 (stereo not given)	-60*	-17%	2%	u	-20%
CC(=O)OC[C@H]1O[C@H](C#Cc2ccccc2)C=C[C@H]1OC(C)=O	x	x	x	21%[14.2 µM]	x
O[C@@H]1[C@@H](O)C=C2CCN3Cc4cc5c(cc4[C@H]1C23)OCO5 (stereo not given in full)	-98*	3.2µM*	x	x	u
O=c1[nH]c(=O)n([C@H]2C[C@H](O)[C@@H](CO)O2)cc1F	-67*	u	0.29µM*	u	-16%
SMILES	HCMV inh	HCV inhibitor	LASV entry inh	Marburg entry inh	FMDV inh
COc1ccc(NC(=O)c2cccc(N3C(=O)C4C5C=CC(C6CC56)C4C3=O)c2)cc1 (stereo not given)	-8	x	-19%	u	40µM*
CCN(c1cc(C)cc(C)c1)S(=O)(=O)c1nnc(NC(=O)c2cccs2)s1	-13	x	u	x	4%
CC(NC(=O)C1CCOCC1)c1nnc2n1CCN(Cc1ccc(F)cc1)CC2 (stereo not given)	x	x	x	x	-11%
O=C1N(Cc2cccnc2)C[C@@H]2C[C@@H](c3cccc(OCc4ccccc4)c3)N3CCC[C@@]123	u	u	-22%	u	u
CCOc1ccc2oc(-c3ccccc3)c(C(=O)N(C)C)c2c1	-62*	u	4%	u	x
Cc1[nH]c2ccccc2c1/C=N/Nc1nc(Nc2ccccc2)nc(N2CCOCC2)n1	-99*	u	5.8µM*	0.33µM*	-11%
CC(C)CNc1cc(N2CCCC2)ccc1[N+](=O)[O-]	-38	4µM*	-3%	-23%	x
Cc1ccc(-n2ncc3c(N4CCN(Cc5ccccc5)CC4)ncnc32)cc1Cl	-32	x	5%[46.1 µM]	x	13µM*
CCOc1ccccc1NC(=O)/C=C/c1ccc(S(=O)(=O)N2CCOCC2)cc1	-5	10µM*	u	-7%	-8%
O=C(Nc1cc(C(F)(F)F)ccc1N1CCOCC1)c1cccc(S(=O)(=O)N2CCOCC2)c1	u	x	x	x	-22%
COc1ccc(C2CC(c3ccccc3)=NN2C(=O)c2ccc(F)cc2)cc1 (stereo not given)	-13	14%	-12%	4%	3%
CC(C)n1c(SCC(=O)Nc2nc3c(s2)CCCC3)nc2c1c(=O)n(C)c(=O)n2C	-60*	-3%	u	u	25µM*
CCC(=O)Oc1ccc(NC(=O)CSCc2ccccc2)cc1	-73*	-1%	x	x	63%
CCN(CC)Cc1c(O)ccc2c(=O)c(Oc3ccccc3OC)coc12	-61*	6%	0%	12%	-14%
COc1ccc(Cl)cc1NC(=O)Cn1c(=O)n(Cc2nc(C)no2)c(=O)c2ccccc21	-20	x	u	x	-31%
CC(C)(C)OC(=O)N1CCN(C(c2ccnc3ccccc23)c2nnnn2-c2ccc3c(c2)OCCO3)CC1 (stereo not given)	38	x	x	x	-5%
N#Cc1nc(-c2cccs2)oc1NCc1ccccc1	16	6%	18%	6%[46.1 µM]	10%
CCC(=O)N1CCc2cc(Br)cc(S(=O)(=O)CCC(=O)NCCc3ccc(Cl)cc3)c21	-21	x	u	27%[46.1 µM]	-6%
CCCN1C(=O)S/C(=C/c2ccc(N3CCOCC3)o2)C1=O	-79*	u	18%[46.1 µM]	-6%[46.1 µM]	30%
CCCCN(CC)CCNC(=O)Cn1cnc2sc(C)c(S(=O)(=O)N3CCN(c4ccccc4OC)CC3)c2c1=O	-2	x	16%[46.1 µM]	13%[46.1 µM]	-20%
CCN(CCCNC(=O)Cn1ncc2c3ccccc3n(C)c2c1=O)c1cccc(C)c1	21	x	24%[46.1 µM]	-14%[46.1 µM]	-16%
CC(C)Cn1c(N)c(C(=O)COC(=O)C2CCCCC2)c(=O)n(C)c1=O	32	u	-15%	1%	u
C(=N\Nc1ccc2nncn2n1)/c1ccccn1	-87*	-69%	u	u	-7%
C=CCN(c1ccccc1)S(=O)(=O)c1cccc(C(=O)Nc2nnc(SCC)s2)c1	-62*	-6%	-14%	-7%	-20%

Assay outcomes (PubChem)
